NS3h inh CB = blocks HCV NS3 helicase binding to DNA | 16,000 tested, 1.6% active | inhibition, % at 100 µM | NS3h Cy5-dT15 DNA binding, fluorescence polarization;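 active = inhibition above the average over every tested compound plus 3 SD, cut at about 40% in these data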
Cy5 interf NS3h = counter-screen for HCV NS3 helicase inhibitors: fluorescence interference; 16,000 tested, 6% active; fluorescence interference ratio at 100 µM; Cy5-dT15 DNA with NS3h; actives lie on both sides; signal over control mean, under 1 quenches;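 active = compound fluorescence over control fluorescence at most 0.8, a quencher, or at least a set upper limit, an enhancer; inactive = ratio between 0.8 and the set upper limit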
The depositor's hits bear a star. A selection: hits, their analogues and other compounds. The true share with any hit is near 6.8%.

SMILES	NS3h inh CB	Cy5 interf NS3h
O=C(CCN1C(=O)/C(=C/c2cccs2)SC1=S)Nc1nc2ccccc2s1	14.2	0.705*
O=C1/C(=C\c2cccc(C(F)(F)F)c2)SC(=S)N1c1cccc(Cl)c1	7.3	1.08
CCOC(=O)c1c(NC(=O)/C=C\C(=O)O)sc(C(=O)Nc2ccccc2)c1C	19.1	0.942
N#C/C(=C\c1ccc(Oc2ccc(C(F)(F)F)cc2[N+](=O)[O-])cc1)C(=O)Nc1ccc(F)cc1	2.5	1.02
C=CCc1ccccc1OCC(=O)N/N=C\c1cccc(I)c1	-5.0	1.1
CC(=O)Oc1ccc(Cl)cc1N1C(=O)c2ccc([N+](=O)[O-])cc2C1=O	9.7	1.01
COc1ccc2c(c1)OCC/C2=N/OC(=O)c1cc(F)c(F)cc1Cl	3.3	0.997
Cc1cccc(N2CC(=O)NC2=Nc2nc(C)cc(C)n2)c1	0.6	0.907
COC(=O)C1=C(C)NC2=C(C(=O)c3ccccc32)C1c1ccc(-c2cc([N+](=O)[O-])ccc2Cl)o1 (stereo not given)	-6.1	1.05
Cc1ccc(/C=C/C(=O)Nc2ccc(Cl)cc2Cl)o1	26.3	0.916
COCCNC(=O)c1ccc(Cl)c([N+](=O)[O-])c1	4.4	1.07
Cc1cccc(/C(N)=N\OC(=O)c2cccc(Br)c2)c1	13.8	1.03
CN1CCN(C(=O)c2ccccc2NC(=O)CN2C(=O)c3ccccc3C2=O)CC1	9.6	0.768*
Cc1cccc(N2C(=O)S/C(=C/c3cccc([N+](=O)[O-])c3)C2=O)c1	6.7	0.955
Cc1cccc(/C=N\N2CCN(Cc3ccc(Cl)cc3)CC2)c1	-4.8	0.907
COc1ccc(NC(=O)/C(C#N)=C/c2ccc(OC)cc2OC)cc1	14.5	0.966
Cc1c(Br)c(C(F)(F)F)nn1CC(=O)Nc1cc(C(F)(F)F)ccc1Cl	0.0	1.04
CCOC(=O)C(CCOCCOc1cc(C)c(Cl)c(C)c1)C(=O)OCC	-7.2	1.1
CC(=O)Oc1cccc(N2C(=O)c3ccc(C(=O)Nc4cccc(C(=O)NCC(C)C)c4)cc3C2=O)c1	15.2	0.729*
O=P(CO)(c1ccccc1)c1ccccc1	0.7	0.972
CCOC(=O)C1=C(C)N(CCOC)C(=O)/C1=C\c1ccccc1F	6.4	0.993
O=C(/C=C/c1ccc(-c2cccc([N+](=O)[O-])c2)o1)c1ccco1	29.2	1.05
CC(=O)c1ccc(-n2c(C)cc(/C=C(\C#N)C(=O)Nc3ccccc3)c2C)cc1	0.3	0.921
COc1ccc(Cl)cc1NC(=O)COc1c(C)cc(C)cc1C	8.8	0.89
CC(C)c1ccc(/C=C2\SC(=Nc3ccc(F)cc3)NC2=O)cc1	10.0	1.06
SMILES	NS3h inh CB	Cy5 interf NS3h
COc1cc(/C=N\n2nnnc2N)ccc1OCc1c(C)no[n+]1[O-]	11.7	1.06
O=C(NCc1cccnc1)c1cnn2c(C(F)(F)F)cc(-c3ccc4c(c3)OCO4)nc12	4.7	1.07
Cc1ccc(NC(=O)c2ccc(I)cc2)cc1C	10.0	1.14
COc1ccc(NC(=O)c2ccc(CN(c3cc(Cl)ccc3C)S(=O)(=O)c3ccccc3)cc2)c(OC)c1	12.0	0.914
CC1CC/C(=C\C=C\N(C)C)C(=O)/C1=C/C=C/N(C)C (stereo not given)	27.6	0.724*
O=C1/C(=C/c2ccc(-c3ccc([N+](=O)[O-])cc3)o2)SC(=S)N1Cc1ccccc1	-6.5	0.96
O=C(Nc1cc(C(F)(F)F)ccc1Cl)c1ccccc1[N+](=O)[O-]	15.9	1.03
O=C(Cc1ccccc1)Nc1ccc(C(=O)Nc2nccs2)cc1	21.3	0.677*
O=C(CCC(=O)OCC(F)(F)C(F)F)Nc1nc2ccccc2s1	7.7	0.707*
COC(=O)c1ccc(C(=O)OC)c(NC(=O)c2c(Cl)cccc2Cl)c1	19.0	1.06
COc1ccc(-c2noc(-c3ccco3)n2)cc1	-1.3	1.18
O=C(Nc1ccc(I)cc1)C1c2ccccc2Oc2ccccc21	-3.0	1.08
Nc1ccc(C(=O)Nc2cccc3ccccc23)cc1	14.2	1.09
O=C1C(=O)N(c2nc3ccccc3s2)C(c2ccccc2F)C1=C(O)c1ccccc1 (stereo not given)	5.9	0.948
COC(=O)C1=C(C)NC(C)=C(C(=O)OC)C1c1ccc(I)cc1	10.2	0.849
CC1CCN(Cn2[nH]c(=O)ccc2=O)CC1	-15.3	1.09
COc1ccc(/C(N)=N\OC(=O)Cc2ccc(OC)c(OC)c2)cc1	6.8	0.994
Cc1ccc(OCc2nnc(NC(=O)Nc3ccc(Cl)c(Cl)c3)s2)cc1	5.2	0.932
CC(C)(C)NC(=S)NC12CC3CC(CC(C3)C1)C2	13.5	0.969
CC1=C(C(=O)Nc2ccc(Cl)cc2)C(c2ccc(F)cc2)NC(=O)N1 (stereo not given)	1.8	0.99
CSc1nc(-c2ccccc2)nc2[nH]ccc(=O)c12	10.5	0.694*
O=c1cc(-c2ccccc2)nc2cc(-c3cccs3)[nH]n12	57.1*	1.16
CC(=O)c1ccc(N2C(=O)c3ccccc3C2=O)cc1	7.7	1.02
O=C(NC(Cc1ccccc1)C(=O)Nc1ccccc1)OCc1ccccc1 (stereo not given)	5.0	0.683*
O=C1NC(=O)/C(=C\c2ccc(Cl)cc2Cl)S1	-6.3	0.963
SMILES	NS3h inh CB	Cy5 interf NS3h
CC(=O)Nc1ccc(S(=O)(=O)N/N=C\c2cccnc2)cc1	4.4	1.08
COc1ccccc1N1CCN(C(=O)c2ccc(N(C)C)cc2)CC1	-2.5	0.657*
O=C(COc1cccc2ccccc12)NCc1ccco1	4.2	0.892
O=C1NC(=S)N(c2cccc(Br)c2)C(=O)/C1=C/c1ccc(O)c(Cl)c1	-5.0	1.16
Cc1ccc(N=C2NC(=O)/C(=C\c3cccc(Br)c3)S2)cc1C	-0.3	0.792*
CC(=O)NC1=NC(=O)/C(=C/c2cc(Cl)ccc2OCc2c(F)cccc2Cl)S1	5.0	0.77*
Cc1ccc(N2C(=O)CC(NCc3cccnc3)C2=O)cc1 (stereo not given)	8.2	1.31*
C/C(=N/N=C\c1ccccc1)C1C(=O)c2ccccc2C1=O	0.3	0.684*
O=C(CSCc1cccc(Br)c1)N=Nc1c(O)[nH]c2ccccc12	15.5	0.804*
O=C1/C(=C/C=C/c2ccccc2)SC(=S)N1c1cccc(C(F)(F)F)c1	16.8	0.75*
O=C(COc1cccc2ccccc12)Nc1ccncc1	7.8	0.802*
CC(=O)NC1=C(N(C)C)C(=O)c2ccccc2C1=O	-21.2	0.909
COc1ccc(CCNC(=O)CN(c2cccc([N+](=O)[O-])c2)S(=O)(=O)c2ccccc2)cc1OC	13.8	1.01
CCCC1C(c2ccccc2)NC(c2ccccc2)C(C)C1(O)CCC (stereo not given)	16.3	1.02
CSc1ccc(S(=O)(=O)N(CC(=O)NC2CCCCC2)c2ccc(C)cc2)cc1	-5.0	0.998
Cc1ccc(-n2nc3ccc(NC(=O)c4ccco4)cc3n2)cc1	14.1	0.683*
COc1ccc(CN2CCN(CC3CC4C=CC3C4)CC2)cc1Br (stereo not given)	-9.0	0.749*
